Bioassay records as filed in PubChem BioAssay.
Most compounds without a hit are left out; they make up all but 3.5% or so of the library.
MITF primary = blocks human microphthalmia-associated transcription factor. AlphaScreen MITF homodimerization, bead proximity signal. inhibition, % at 2.6 µM. AID 1259374. O75030. 650,000 tested, 0.91% active; in the data active = inhibition above about 50%
FBW7 activator = activators of human E3 ligase FBW7 | normalized activity (activation), % at 26.1 µM | 650,000 tested, 0.13% active | AlphaScreen FBW7–phospho-cyclin E peptide binding, activator screen | AID 1259310; in the data active = normalized activity above about 1.9%;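 also: purified mutant Fbw7 with reduced substrate affinity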
TEAD-YAP block = TEAD-YAP interaction inhibition; HEK-TIYL cells, TEAD-Gal4/YAP UAS-luciferase luminescence; inhibition, % at 9.12 µM; 640,000 tested, 1.4% active; AID 1259422; in the data active = inhibition above about 32%
GPR151 ag = activators of human GPR151 | Q8TDV0 | PathHunter beta-arrestin GPR151 cells, luminescence | activation, % at 11.2 µM | 650,000 tested, 1% active | AID 1508602; in the data active = activation above about 4.9%
Target sequence (Q8TDV0 whole entry, looked up): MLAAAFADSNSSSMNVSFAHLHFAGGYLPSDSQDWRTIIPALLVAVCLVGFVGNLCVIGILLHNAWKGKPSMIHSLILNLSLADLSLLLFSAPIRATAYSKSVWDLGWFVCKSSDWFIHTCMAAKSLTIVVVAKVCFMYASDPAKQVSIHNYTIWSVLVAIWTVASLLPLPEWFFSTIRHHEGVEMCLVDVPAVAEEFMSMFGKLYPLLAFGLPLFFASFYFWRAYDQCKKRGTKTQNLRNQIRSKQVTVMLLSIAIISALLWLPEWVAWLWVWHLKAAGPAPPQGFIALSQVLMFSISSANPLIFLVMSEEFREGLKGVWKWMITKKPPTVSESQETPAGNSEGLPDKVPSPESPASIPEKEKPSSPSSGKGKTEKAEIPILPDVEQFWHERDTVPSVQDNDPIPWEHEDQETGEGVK
MITF inh conf = confirmation of human MITF inhibitors | shares compounds with MITF primary | AlphaScreen MITF homodimerization, biotin/His-MITF beads | inhibition, % at 2.6 µM | 4,700 tested, 16% active;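 active = inhibition above a cutoff derived from the DMSO control wells, cut at about 28% in these data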;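 also: inhibitors lower the bead chemiluminescence by keeping MITF from dimerizing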
AlphaScreen DR = optically interferes with AlphaScreen signal in dose response; AID 1259373; shares compounds with MITF primary; 480 tested, 6% active; AlphaScreen optical interference counterscreen, cell-free; IC50, µM; call rule not given here
AS interf ctr = counter-screen: compounds optically interfering with AlphaScreen | 4,700 tested, 7.6% active | shares compounds with MITF primary | LysRS AlphaScreen counterscreen, signal interference, triplicate | inhibition, % at 2.6 µM | AID 1259376;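 active = inhibition above a cutoff derived from the DMSO control wells, cut at about 30% in these data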
Numbers stand for hits; . = inactive; / = no result given.

SMILES | MITF primary | FBW7 activator | TEAD-YAP block | GPR151 ag | MITF inh conf | AS interf ctr | others
COc1ccc(NC(=O)CN(C)CC(=O)Nc2cccc(C(C)=O)c2)cc1 | 58 | . | . | . | . | .
COCc1ccc(O)c2ncccc12 | 91 | . | 91 | . | 109 | 101
O=C1C(=O)N(c2ccccn2)C(c2ccc(F)cc2)/C1=C(/O)c1ccc([N+](=O)[O-])cc1 (stereo not drawn) | . | . | . | . | / | /
O=C(CN1CCC(Cn2cnc3ccccc32)CC1)N1CCC(Cc2ccccc2)CC1 | 74 | . | 61 | . | . | .
Cc1sc2ncn(CC(=O)NCC(=O)N3CCN(c4ccc(F)cc4)CC3)c(=O)c2c1C | 68 | . | . | . | . | .
CC12CCc3ccccc3C1(C)OC(=O)O2 (stereo not drawn) | . | . | . | . | / | /
CCCOC(=O)c1cccc(Nc2c(C(=O)OCC)cnc3ccc(C(=O)OC)cc23)c1 | . | . | . | . | / | /
COc1cccc(CN(CCN(C)C)Cc2ccccc2)c1OC | 52 | . | . | . | . | .
O=C(C1CCN(C2CCN(Cc3ccc4c(c3)OCCO4)CC2)CC1)N1CCCC1 | . | . | . | . | / | /
O=C(CSc1ccc(-c2ccc(-n3ccnc3)cc2)nn1)NCCc1ccccc1 | . | . | . | . | / | /
CCC(C)C(=O)Nc1ccc(O)cc1C(=O)O (stereo not drawn) | . | . | . | . | / | /
CCOc1cc(C(Nc2ccccn2)c2ccc3cccnc3c2O)ccc1O (stereo not drawn) | . | . | . | . | / | /
COc1ccc(Cl)cc1NC(=O)n1cc(C)cn1 | . | . | . | . | / | /
CC(C)OCCCNC(=O)C1CC(Cc2ccc(F)cc2)=NO1 (stereo not drawn) | 53 | . | . | . | . | .
NC(=O)C1CCN(C(=O)c2cc(-c3ccco3)nc3ccccc23)CC1 | 97 | . | . | . | 75 | . | AlphaScreen DR=.
Cn1c(Nc2nc(NCCN3CCOCC3)c3ncn(Cc4ccc(C(F)(F)F)cc4)c3n2)nc2ccccc21 | . | . | . | . | / | /
O=C1N[C@@H](Cc2ccc(O)cc2)C(=O)N2CCN(C(=O)NCc3ccccc3)C[C@H]12 | 63.6 | . | . | . | 69.0 | . | AlphaScreen DR=.
COc1ccc(-c2cc(C(F)(F)F)n3nc(C(=O)Nc4cc(C)cc(C)c4)cc3n2)cc1OC | . | . | . | . | / | /
O=C(CN1CCCC1)Nc1c(C(=O)C2CC2)oc2ccc(Br)cc12 | . | . | . | . | / | /
COc1ccc(-c2cc(COC(=O)c3c(F)cccc3Cl)no2)cc1OC | . | . | . | . | / | /
FC(F)(F)c1ccccc1CN1CCN(C2C3CC4CC(C3)CC2C4)CC1 (stereo not drawn) | 76 | . | . | . | . | .
CCOC(=O)c1cc2c3c(c1)C1C=CCC1C(c1ccc(F)cc1)N3CC1CC=CC21 (stereo not drawn) | . | . | . | . | / | /
CC1(C)CC(N2COc3c(cc(Cl)c4cccnc34)C2)CC(C)(C)N1 | 52 | . | 40 | . | 68 | 100
O=C(NCc1ccc2c(c1)OCO2)C1CCC(CNc2nc(=S)[nH]c3ccccc23)CC1 (stereo not drawn) | 57 | . | . | . | . | .
Nc1ccc(-n2ncnc2-c2cccc(-n3ncc4cc(Nc5ccccc5F)ccc43)c2)cc1 | . | . | . | . | / | /
SMILES | MITF primary | FBW7 activator | TEAD-YAP block | GPR151 ag | MITF inh conf | AS interf ctr | others
O=C(NCc1ccco1)C1CC12CCN(C(=O)c1cc(-c3ccccc3)no1)CC2 (stereo not drawn) | . | . | . | . | / | /
COc1ccc(OC(C)C(=O)N2CCN(c3ccccc3)CC2)cc1 (stereo not drawn) | . | . | . | . | / | /
Cc1ccc2nc3sc(C(=O)Nc4c(C)[nH]c(=O)[nH]c4=O)c(N)c3cc2c1 | . | . | . | . | / | /
O=C(NCC1CCC2(CCN(Cc3cnc(-c4ccccc4)s3)CC2)O1)c1cccnc1 (stereo not drawn) | 70.5 | . | . | . | . | .
Cc1cccc(NC(=O)c2cccc(OCc3ccccc3)c2)n1 | . | . | . | . | / | /
CCOc1cc(C(=O)Nc2cc3c4c(c2)CC(=O)N4CCC3)cc(OCC)c1OCC | . | . | . | . | / | /
O=S(=O)(c1ccc(Cl)cc1)N1CCN(Cc2cccc(F)c2)CC1 | 64 | . | . | . | . | .
OCCN1CCN(C2CCN(Cc3ccccc3F)CC2)CC1 | 82 | . | . | . | . | .
Cn1ccc(-c2nnc(NC(=O)CC(c3ccccc3)c3ccccc3)o2)n1 | . | . | . | . | / | /
O=C(Nc1ccc(N2CCOCC2)cc1)NC1CCCCC1 | 72 | . | . | . | . | .
COc1cc(/C=N/NC(=O)c2ccco2)ccc1OCc1ccc([N+](=O)[O-])cc1 | . | . | . | . | / | /
Cc1ccccc1CN1C[C@@H]2C[C@@H](/C=C/c3ccco3)N3CCC[C@@]23C1=O | . | . | . | . | / | /
Cc1ccc(-c2noc(C3CCN(S(=O)(=O)c4ccc5c(c4)OCCO5)CC3)n2)o1 | 63 | . | . | . | . | .
CN(C)CCNC(=O)c1cc2c(s1)CSC2 | . | . | . | . | / | /
COCCCNC(=O)c1nnc(Cc2ccc(F)cc2)o1 | . | . | . | . | / | /
CC(COc1ccc2ccccc2c1)Nc1cc(Cl)ncn1 (stereo not drawn) | . | . | . | . | / | /
O=C(CNC(=O)COc1ccccc1)N=Nc1c(O)[nH]c2ccccc12 | . | . | . | . | / | /
CCn1ccnc1CN1CCN(Cc2ccc(C)cc2)C(CCO)C1 (stereo not drawn) | . | . | . | . | / | /
Cc1ccnc(N2C3CCC2CC(O)(c2ccccc2)C3)n1 (stereo not drawn) | 53 | . | . | . | . | .
O=C1OC(c2ccc(Cl)c([N+](=O)[O-])c2)=N/C1=C/c1cccc(Cl)c1 | . | . | . | . | / | /
CN(CCc1ccccn1)Cc1ccc2c(c1)CN(Cc1cccs1)CCO2 | . | . | . | . | / | /
Cc1cccc(Oc2nc3ccccc3n3c(C)nnc23)c1C | . | . | . | . | / | /
Cc1cc(OCCN2CCC(C)CC2)ccc1[N+](=O)[O-] | 52 | . | . | . | . | .
CCCCCCc1cc2cc(C(N)=O)c(=Nc3cccc4ccccc34)oc2cc1O | . | . | . | . | / | /
COc1ccc(NC(=O)CC(NCc2ccccn2)C(=O)O)cc1 (stereo not drawn) | 110 | . | . | . | 107 | 100
SMILES | MITF primary | FBW7 activator | TEAD-YAP block | GPR151 ag | MITF inh conf | AS interf ctr | others
N#CCSc1nc2ccccc2c(=O)n1NC(=O)c1ccccc1 | 67 | . | 82 | . | . | .
c1ccc2c(OCCOCCNCCN3CCOCC3)cccc2c1 | 52 | . | . | . | . | .
COc1ccc(CCNc2nc(-c3sc(C)nc3C)cs2)cc1OC | 71 | . | . | . | . | .
COc1cc(OC)c(OC)cc1CN1CCN(C(=O)c2ccncc2)CC1 | 56 | . | . | . | . | .
O=[N+]([O-])c1ccccc1OCCCCN1CCNCC1 | 67 | . | . | . | . | .
O=C1c2cccnc2C(=O)N1c1ccc(Br)cc1 | 58 | . | . | . | . | .
COc1ccc(CNc2ccc(C(=O)OCc3ccccc3F)cc2S(=O)(=O)Nc2cccc(OC)c2)cc1 | . | . | . | . | / | /
COc1ccc(C(=O)n2nc(-c3ccco3)nc2N)cc1 | 80.0 | . | . | . | 77.7 | 48.7
NCCNC(CC(=O)Nc1cccc(Cl)c1Cl)C(=O)O (stereo not drawn) | 85 | . | . | . | . | 33
